High-throughput results: PubChem BioAssay, National Center for Advancing Translational Sciences (NCATS)
The list is not random: actives were taken first. Their share in the collection is about 2.3%.
KDM4E inh = blocks human JMJD2E demethylase activity; B2RXH2; JMJD2E catalytic domain, FDH-coupled NADH fluorescence (FDH is formaldehyde dehydrogenase); Potency, µM (series often up to 57.1 µM), hits mostly inhibitors; 230,000 tested, 1.6% active; active = well fitted inhibition curve with a large enough effect, not every such curve was filed as active; inconclusive = small, poorly fitted or top-dose-only effect, or another doubt; inactive = no such curve, though single readings can be large or run the other way; note: nearly all actives have a fitted effect of over 50% in size
Coupling enz = coupling enzyme interference in Giardia aldolase counter-screen; coupling enzyme system counterscreen, AmpLite Red fluorescence; activity change, negative = inhibition, % at 58.2 µM, hits read low; 290,000 tested, 0.67% active; in the data active = activity change below about -30%
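Final compound at 57.5 uM, incubated 10 min at RT with coupling enzyme reagent (glyceraldehyde-3-phosphate), then 20 min with substrate and AmpLite Red detection. Fluorescence read at 525/598 nm; tests interference with the coupling assay, not aldolase inhibition.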
VDR inhibitor = vitamin D3 receptor (human) inhibition; P11473; VDR-SRC2-3 peptide fluorescence polarization, 2 h; Potency, µM, most hits filed as inhibitors; 400,000 tested, 0.93% active; AID 504847
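Measured by FP: displacement of SRC2-3 coactivator peptide from VDR by library compounds, following a two-hour ambient incubation.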
HTT aggregate = reduces HttQ103-GFP aggregates in PC12 cells; 220,000 tested, 1.1% active; Potency, µM (series often up to 46.1 µM), most hits filed as inhibitors; PC12 HttQ103-GFP aggregates, Acumen cytometry, 40 h; note: nearly all actives have a fitted effect of over 60% in size
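Using laser scanning cytometry, GFP-positive aggregates were counted after lysis of PC12 cells induced with 100 nM tebufenozide to express HTT exon 1 Q103–GFP. Compounds were tested in titration.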
RGS12 GoLoco inh = blocks human Gai1 binding to RGS12 GoLoco peptide, red readout; P63096; Gai1:RGS12 GoLoco peptide FP, rhodamine, 10 min; Potency, µM (highest dose often 61.6 µM), actives largely listed as inhibitors; 230,000 tested, 0.44% active; AID 880; active = well fitted inhibition curve with a large enough effect, not every such curve was filed as active; inactive = no such curve, though single readings can be large or run the other way; note: nearly all actives have a fitted effect of over 30% in size
Target sequence (P63096 whole entry, looked up): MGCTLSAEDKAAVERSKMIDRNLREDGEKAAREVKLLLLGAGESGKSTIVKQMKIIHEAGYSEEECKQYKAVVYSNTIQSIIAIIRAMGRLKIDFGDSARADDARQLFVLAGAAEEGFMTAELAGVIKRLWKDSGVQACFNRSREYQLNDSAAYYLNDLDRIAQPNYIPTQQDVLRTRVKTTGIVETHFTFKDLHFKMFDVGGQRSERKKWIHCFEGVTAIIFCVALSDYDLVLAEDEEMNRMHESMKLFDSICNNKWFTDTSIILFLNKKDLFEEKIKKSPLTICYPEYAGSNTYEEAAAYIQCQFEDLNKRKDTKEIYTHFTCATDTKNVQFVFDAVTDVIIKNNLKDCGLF
HTT ATP protect = Huntington cell model cytoprotection by ATP luminescence; PC12 HTT-Q103 induced, cytoprotection, ATP luminescence, 40 h; Potency, µM (titrated, usually from 56.4 µM), most hits filed as activators; 230,000 tested, 0.14% active; note: nearly all actives have a fitted effect of over 45% in size
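Compounds added alongside 100 nM tebufenozide, which induces toxic Q103 huntingtin exon 1-GFP in stable PC12 cells; surviving cells quantified by luminescent ATP measurement. Medium: phenol red-free DMEM, 5% equine and 5% calf serum.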
Of the large screens only hits and unclear results are named; the others gave an inactive call. Unless noted, calls come from the whole dose curve; as a rule, active = well fitted curve in the direction sought with a large enough effect; inconclusive = small, poorly fitted or top-dose-only effect, or another doubt; inactive = no such curve, though single readings can be large; an effect the other way counts as inactive or inconclusive.

N#Cc1nc(Cc2ccccc2)oc1NCc1ccccc1Cl	HTT aggregate 8.9µM
O=C(COC(=O)CSc1ccc(F)cc1)NNC(=O)c1ccc([N+](=O)[O-])cc1	none (no result: KDM4E inh, Coupling enz, HTT aggregate, RGS12 GoLoco inh, HTT ATP protect)
CCN(CC(=O)c1c(N)n(C)c(=O)n(C)c1=O)c1cccc2ccccc12	KDM4E inh inconclusive, Coupling enz -43, HTT aggregate inconclusive
Cc1ccc(SC(CC(=O)c2ccc(F)cc2)C(=O)O)cc1 (stereo unspecified)	VDR inhibitor 22.4µM (no result: KDM4E inh, HTT aggregate, RGS12 GoLoco inh, HTT ATP protect)
CC(=O)OCC1=C(C(=O)O)N2C(=O)C(NC(=O)CCn3nc(C(F)(F)F)c(Br)c3C3CC3)C2SC1 (stereo unspecified)	VDR inhibitor 40µM
CCOC(=O)c1nn(-c2ccccc2)c(=O)c2c(NC(C)=O)scc12	none
CCCCC1OC23CCCCC2C(C#N)(C#N)C1(C#N)C(=N)O3 (stereo unspecified)	Coupling enz -45.0, RGS12 GoLoco inh 28.2µM
CSc1ccc(CCNC(=O)CCn2c(=O)c3cccn3c3cccnc32)cc1	none (no result: KDM4E inh, Coupling enz, HTT aggregate, RGS12 GoLoco inh, HTT ATP protect)
COc1ccc(C2=CC(=O)C[C@H](c3ccc(OC)cc3)C2)cc1	none (no result: KDM4E inh, Coupling enz, HTT aggregate, RGS12 GoLoco inh, HTT ATP protect)
O=C(COC(=O)c1c2c(nc3ccccc13)/C(=C\c1ccco1)CC2)NC1CCCC1	none (no result: KDM4E inh, Coupling enz, HTT aggregate, RGS12 GoLoco inh, HTT ATP protect)
Cc1cccn2c(=O)c3cc(C(=O)NCc4ccccc4Cl)sc3nc12	none (no result: KDM4E inh, Coupling enz, HTT aggregate, RGS12 GoLoco inh, HTT ATP protect)
Cc1ccc(-n2nnnc2SCC(=O)Nc2cccc(NC(=O)c3ccco3)c2)cc1C	KDM4E inh inconclusive, HTT aggregate 10µM (no result: RGS12 GoLoco inh)
CC1=C(C)/C(=N\OS(=O)(=O)c2ccc(C)cc2)C=CC1=O	Coupling enz -85, VDR inhibitor 28µM, HTT aggregate inconclusive
COc1ccc(N2C(=O)CC(Sc3nnnn3-c3ccc(F)cc3)C2=O)cc1 (stereo unspecified)	none
CCN(CC(=O)Nc1c(F)cccc1F)C(=O)CCC(=O)c1ccc(C)cc1	none (no result: KDM4E inh, Coupling enz, HTT aggregate, RGS12 GoLoco inh, HTT ATP protect)
COc1ccc(/C=N/NC(=O)c2ccc(CSc3nc(C)cc(C)n3)cc2)cc1O	none
COc1ccccc1NC(=S)NCCN1CCOCC1	none (no result: HTT ATP protect)
COc1cccc(CNC(=O)COC(=O)c2cc([N+](=O)[O-])ccc2N2CCCC2)c1	none (no result: KDM4E inh, Coupling enz, HTT aggregate, RGS12 GoLoco inh, HTT ATP protect)
Cc1cc(C)c(C)c(S(=O)(=O)ON2C(=O)c3ccccc3C2=O)c1C	KDM4E inh inconclusive, VDR inhibitor 22µM (no result: Coupling enz)
O=C(CCC1CCCN(C(=O)CC2=CCCCC2)C1)N1CCN(c2ccccn2)CC1 (stereo unspecified)	KDM4E inh inconclusive, VDR inhibitor 79.4µM
CCOC(=O)C1=C(C)Nc2ccccc2N/C1=N\S(=O)(=O)c1cc(C(=O)O)ccc1Cl	none (no result: KDM4E inh, Coupling enz, HTT aggregate, RGS12 GoLoco inh, HTT ATP protect)
CCc1cccc(NC(=O)c2coc(=O)c3ccccc23)c1	none (no result: KDM4E inh, Coupling enz, HTT aggregate, RGS12 GoLoco inh, HTT ATP protect)
COC(=O)[C@@]1(Cc2ccccc2)[C@H]2c3cc(C(=O)N4CCCC4)n(Cc4cccc5ccccc45)c3C[C@H]2CN1C(=O)c1ccccc1	none (no result: VDR inhibitor, HTT aggregate)
Cc1[nH]c2ccccc2c1CCCO	KDM4E inh inconclusive
CC(=O)N(c1ccccc1C)C1CCCC1	HTT ATP protect inconclusive
COc1ccc(C2Nc3ccccc3C(=O)N2Cc2ccco2)cc1COc1c(C)cccc1C (stereo unspecified)	VDR inhibitor 14.1µM (no result: KDM4E inh, Coupling enz, HTT aggregate, RGS12 GoLoco inh, HTT ATP protect)
CC(C)(C)OC(=O)N[C@@H](Cc1ccccc1)c1nnc(S(=O)(=O)Cc2ccccc2)o1	HTT aggregate inconclusive, RGS12 GoLoco inh 18µM (no result: VDR inhibitor)
CCCCNC(=O)C1CCN(c2nc3ccccc3nc2C(F)(F)F)CC1	none (no result: KDM4E inh, Coupling enz, HTT aggregate, RGS12 GoLoco inh, HTT ATP protect)
COc1ccc(NCc2cc3cc4c(cc3n(CC(=O)Nc3ccc(F)cc3F)c2=O)OCO4)cc1	none (no result: KDM4E inh, Coupling enz, HTT aggregate, RGS12 GoLoco inh, HTT ATP protect)
Cc1ccc(C(=O)Nc2ccc(Br)cc2)cc1S(=O)(=O)NCc1ccccc1	none (no result: KDM4E inh, Coupling enz, HTT aggregate, RGS12 GoLoco inh, HTT ATP protect)
COc1ccc2cc3c(N)nn(C(=O)c4cccc([N+](=O)[O-])c4)c3nc2c1	HTT aggregate 3.5µM
